Consider nine compounds from PubChem BioAssay (NCI).

Molecules are shown by their SMILES. The panel holds about 79,000 compounds, 15% with a hit somewhere; the sample as a whole holds those more often. A number with no mark means an inactive call. Active and inactive are the calls of the source. Cut-off read from the data, not from the text of the source: active = growth inhibition above about 70%; inactive = the rest.

A short description of experiment [1]: NCI Yeast Anticancer Drug Screen. Data for the rad50 strain (AID 155).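 Note: 0% = growth of vehicle-only cultures of the same strain.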 To be noted: S. cerevisiae rad50 strain growth inhibition, active compounds read high. The essentials: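 Genetically altered yeast (DNA repair pathway); compound treatment; growth inhibition vs vehicle ctrl.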
The nature of experiment [2]: NCI Yeast Anticancer Drug Screen. Data for the mec2-1 strain (AID 157). To be noted: S. cerevisiae mec2-1 strain, active compounds read high. The essentials: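 Yeast mec2-1 mutant treated with compound. Readout: growth inhibition vs vehicle controls.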
A short description of experiment [3]: NCI Yeast Anticancer Drug Screen. Data for the sgs1 mgt1 strain (AID 161).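 Note: 0% = growth of cultures given vehicle only.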 To be noted: S. cerevisiae sgs1 mgt1 strain, active compounds read high. The procedure, abridged:
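Inhibition of yeast growth, normalised to vehicle-treated controls, is reported for a strain bearing genetic alterations in DNA damage repair.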

Experiment [4] can be described thus: NCI Yeast Anticancer Drug Screen. Data for the cln2 rad14 strain (AID 165).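 Note: 0% = growth equal to vehicle treated cultures.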 To be noted: S. cerevisiae cln2 rad14 strain, active compounds read high. The essentials: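 cln2 rad14 yeast strain; compound exposure; growth inhibition read vs vehicle controls.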
Experiment [5] can be described thus: NCI Yeast Anticancer Drug Screen. Data for the bub3 strain (AID 167). The conditions noted are these: S. cerevisiae bub3 mutant strain, active compounds read high. The procedure, abridged:
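Yeast carrying a defined mutation is treated with each compound, and growth is compared with that of vehicle-exposed cells to give inhibition.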

The nature of experiment [6]: NCI Yeast Anticancer Drug Screen. Data for the mlh1 rad18 strain (AID 175). The conditions noted are these: S. cerevisiae mlh1 rad18 strain growth inhibition, active compounds read high. The essentials: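 Yeast w/ defined DNA-repair lesions; compound exposure; growth vs vehicle controls → % inhibition.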
Where [7] appears, read: at 5.0 µM (retest, dose inferred, filed as 0.5).
Setting [8] is: at 50.0 µM (retest, dose inferred, filed as 5.0).

Consider `CC1SC2(C(=O)Nc3ccc([N+](=O)[O-])cc32)N(c2ccc(Cl)cc2)C1=O` (configuration not stated), for which the growth inhibition was 7% in experiment [1] (setting [7]); 97% (active) in experiment [1] (setting [8]); 95.6% (active) in experiment [1] (at 50.0 µM); -2% in experiment [2] (setting [7]); 97% (active) in experiment [2] (setting [8]); 95.7% (active) in experiment [2] (at 50.0 µM). The growth inhibition in experiment [3] (setting [7]) is -1%; in experiment [3] (setting [8]), 98% (active); in experiment [3] (at 50.0 µM), 79.2% (active); in experiment [4] (setting [7]), -1%; in experiment [4] (setting [8]) it was 97% (active); in experiment [4] (at 50.0 µM), 81.7% (active). Also, the growth inhibition is 12% in experiment [5] (setting [7]); 98% (active) in experiment [5] (setting [8]); 96.2% (active) in experiment [5] (at 50.0 µM); 6% in experiment [6] (setting [7]); 98% (active) in experiment [6] (setting [8]); 93.5% (active) in experiment [6] (at 50.0 µM).

For `Cc1cccc2c1C1c3c(C)cccc3C(O)CC1CC2O` (configuration not stated), the growth inhibition in experiment [1] (setting [7]) is 15%; in experiment [1] (setting [8]), 3%; in experiment [1] (at 50.0 µM) it was 36.5%; in experiment [2] (setting [7]), -6%; in experiment [2] (setting [8]) it was -4%; in experiment [2] (at 50.0 µM), 23.1%. For the same compound, the growth inhibition is -2% in experiment [3] (setting [7]); 45% in experiment [3] (setting [8]); 42.4% in experiment [3] (at 50.0 µM); -18% in experiment [4] (setting [7]); -1% in experiment [4] (setting [8]); 30.1% in experiment [4] (at 50.0 µM). The growth inhibition in experiment [5] (setting [7]) is -10%; in experiment [5] (setting [8]) it was 4%; in experiment [5] (at 50.0 µM), 33.5%; in experiment [6] (setting [7]), 1%; in experiment [6] (setting [8]), 28%; in experiment [6] (at 50.0 µM), 39.8%.

Consider `NC(CCCCCC(N)C(=O)O)C(=O)O` (configuration not stated), for which the growth inhibition was -165% in experiment [1] (setting [7]); -146% in experiment [1] (setting [8]); 15.1% in experiment [1] (at 50.0 µM); -50% in experiment [2] (setting [7]); -54% in experiment [2] (setting [8]); 9.1% in experiment [2] (at 50.0 µM). The growth inhibition in experiment [3] (setting [7]) was -66%; in experiment [3] (setting [8]), -66%; in experiment [3] (at 50.0 µM), 14.9%; in experiment [4] (setting [7]) it was -60%; in experiment [4] (setting [8]), -83%; in experiment [4] (at 50.0 µM) it was 76.8% (active). For the same compound, the growth inhibition in experiment [5] (setting [7]) is -67%; in experiment [5] (setting [8]), -71%; in experiment [5] (at 50.0 µM) it was 18.8%; in experiment [6] (setting [7]), -241%; in experiment [6] (setting [8]), -121%; in experiment [6] (at 50.0 µM), 3.05%.

As to `OC(Cc1ccccc1)(Cc1ccccc1)c1ccccc1`, the growth inhibition in experiment [1] (setting [7]) was 20%; in experiment [1] (setting [8]), 98% (active); in experiment [1] (at 50.0 µM), 88.5% (active); in experiment [2] (setting [7]), 13%; in experiment [2] (setting [8]), 99% (active); in experiment [2] (at 50.0 µM), 78.2% (active). Also, the growth inhibition is -3% in experiment [3] (setting [7]); 99% (active) in experiment [3] (setting [8]); 78% (active) in experiment [3] (at 50.0 µM); 3% in experiment [4] (setting [7]); 98% (active) in experiment [4] (setting [8]); 93.9% (active) in experiment [4] (at 50.0 µM). Further, the growth inhibition in experiment [5] (setting [7]) was -14%; in experiment [5] (setting [8]), 97% (active); in experiment [5] (at 50.0 µM), 88.3% (active); in experiment [6] (setting [7]) it was -6%; in experiment [6] (setting [8]) it was 99% (active); in experiment [6] (at 50.0 µM), 96% (active).

Consider `c1ccc(N=C2SC3=NCCN3C2=Nc2ccccc2)cc1`, for which the growth inhibition was 43% in experiment [1] (setting [7]); 87% (active) in experiment [1] (setting [8]); 50% in experiment [1] (at 50.0 µM); 7% in experiment [2] (setting [7]); 86% (active) in experiment [2] (setting [8]); 74.5% (active) in experiment [2] (at 50.0 µM). Moreover, the growth inhibition in experiment [3] (setting [7]) was 17%; in experiment [3] (setting [8]) it was 86% (active); in experiment [3] (at 50.0 µM), 72% (active); in experiment [4] (setting [7]), 31%; in experiment [4] (setting [8]), 66%; in experiment [4] (at 50.0 µM), 46.6%. The growth inhibition in experiment [5] (setting [7]) is -11%; in experiment [5] (setting [8]), 97% (active); in experiment [5] (at 50.0 µM), 70.2% (active); in experiment [6] (setting [7]), 13%; in experiment [6] (setting [8]) it was 78% (active); in experiment [6] (at 50.0 µM) it was 61.9%.

In the case of `CC(=O)Oc1ccc(/C=C2\N=C(c3ccccc3)OC2=O)c(OC(C)=O)c1`, the growth inhibition in experiment [1] (setting [7]) was 4%; in experiment [1] (setting [8]), 75% (active); in experiment [1] (at 50.0 µM), 15.3%; in experiment [2] (setting [7]) it was 1%; in experiment [2] (setting [8]) it was 55%; in experiment [2] (at 50.0 µM), 4.25%. Also, the growth inhibition in experiment [3] (setting [7]) was -4%; in experiment [3] (setting [8]), 36%; in experiment [3] (at 50.0 µM), 10.8%; in experiment [4] (setting [7]) it was 2%; in experiment [4] (setting [8]) it was 37%; in experiment [4] (at 50.0 µM) it was 25.8%. Also, the growth inhibition is -2% in experiment [5] (setting [7]); 79% (active) in experiment [5] (setting [8]); 9.55% in experiment [5] (at 50.0 µM); 0% in experiment [6] (setting [7]); 77% (active) in experiment [6] (setting [8]); 1.05% in experiment [6] (at 50.0 µM).

Turning to `O=C1Oc2cc3c(c4cccc1c24)OCN(c1ccccc1)C3`, the growth inhibition in experiment [1] (setting [7]) is -22%; in experiment [1] (setting [8]), 25%; in experiment [1] (at 50.0 µM) it was 62.5%; in experiment [2] (setting [7]) it was -24%; in experiment [2] (setting [8]) it was 19%; in experiment [2] (at 50.0 µM), 49.9%. Besides, the growth inhibition in experiment [3] (setting [7]) is -11%; in experiment [3] (setting [8]) it was 18%; in experiment [3] (at 50.0 µM), 78.2% (active); in experiment [4] (setting [7]), -15%; in experiment [4] (setting [8]), 15%; in experiment [4] (at 50.0 µM), 35%. The growth inhibition in experiment [5] (setting [7]) was -17%; in experiment [5] (setting [8]), 25%; in experiment [5] (at 50.0 µM), 49%; in experiment [6] (setting [7]), -5%; in experiment [6] (setting [8]), 49%; in experiment [6] (at 50.0 µM) it was 58%.

With `O=C(C(/C=N\C(=S)Nc1ccccc1Cl)=C(/O)c1ccccc1)c1ccccc1`, the growth inhibition in experiment [1] (setting [7]) was 86% (active); in experiment [1] (setting [8]), 99% (active); in experiment [1] (at 50.0 µM) it was 99.4% (active); in experiment [2] (setting [7]), 81% (active); in experiment [2] (setting [8]) it was 100% (active); in experiment [2] (at 50.0 µM) it was 99% (active). Also, the growth inhibition was 55% in experiment [3] (setting [7]); 99% (active) in experiment [3] (setting [8]); 99.3% (active) in experiment [3] (at 50.0 µM); 95% (active) in experiment [4] (setting [7]); 99% (active) in experiment [4] (setting [8]); 98.4% (active) in experiment [4] (at 50.0 µM). Besides, the growth inhibition in experiment [5] (setting [7]) is 99% (active); in experiment [5] (setting [8]) it was 99% (active); in experiment [5] (at 50.0 µM), 99.3% (active); in experiment [6] (setting [7]), 90% (active); in experiment [6] (setting [8]), 99% (active); in experiment [6] (at 50.0 µM), 99.1% (active).

As to `COc1cc2c(cc1OC)C(C)N(C)c1c-2c(OC(C)=O)cc2cc(OC)c(OC)cc12` (configuration not stated), the growth inhibition in experiment [1] (setting [7]) is 2%; in experiment [1] (setting [8]), 52%; in experiment [1] (at 50.0 µM) it was 82.5% (active); in experiment [2] (setting [7]), -4%; in experiment [2] (setting [8]), 64%; in experiment [2] (at 50.0 µM) it was 87.4% (active). Further, the growth inhibition in experiment [3] (setting [7]) was -4%; in experiment [3] (setting [8]), 67%; in experiment [3] (at 50.0 µM), 64.2%; in experiment [4] (setting [7]) it was -8%; in experiment [4] (setting [8]) it was 49%; in experiment [4] (at 50.0 µM) it was 19.6%. Moreover, the growth inhibition was -4% in experiment [5] (setting [7]); 72% (active) in experiment [5] (setting [8]); 42.2% in experiment [5] (at 50.0 µM); -3% in experiment [6] (setting [7]); 54% in experiment [6] (setting [8]); 70.5% (active) in experiment [6] (at 50.0 µM).
